Assay in all cases: Primary qHTS to identify gynecologic anti-cancer compounds using libraries of approved drugs and bioactive compounds (AID 1345084); also: nearly all actives have a fitted effect of over 55% in size
Holding throughout (settings): Gynecologic cancer cell panel viability, ATPlite luminescence, 48 h; series mostly up to 57.5 µM

Experiment [1] concerns OV90. The gist of the method:
(§1)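 Measured: luminescence after ATPlite addition (15 min, RT). Exposure: 48 h, 37 C, 5% CO2.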

In experiment [2] the test system is PA-1. The gist of the method:
as §1

Experiment [3] relates to SKOV3. The gist of the method: as §1
Experiment [4] deals with Tov-21-G. The gist of the method:
as §1

In experiment [5] the test system is Tov112D. The method, boiled down: as §1

Results filed as inconclusive are left out. Values without a mark were called inactive. Calls of active or inactive are those of the source. Calls follow the shape of the dose curve; as a rule, active = well fitted cell-killing curve with a large enough effect; inconclusive = small, poorly fitted or top-dose-only effect, or effect the other way; inactive = flat fitted curve, though single readings scatter.
Potency is read from the fitted curve at half-maximal effect.

In the case of `C=C1CCN([C@H](C)[C@](O)(Cn2cncn2)c2ccc(F)cc2F)CC1`, the Potency entry in experiment [1], in experiment [2], in experiment [3], in experiment [4] and in experiment [5] was “inactive” throughout.

For `CC(C)(C)OC(=O)c1ncn2c1C(C)(C)Nc1ccccc1-2`, the Potency entry in experiment [1], in experiment [2], in experiment [3], in experiment [4] and in experiment [5] was “inactive” in each case.

`CNCCCC1(c2ccccc2)OC(C)(C)c2ccccc21` (stereo not given): the Potency result in experiment [1], in experiment [2], in experiment [3], in experiment [4] and in experiment [5] was “inactive” in each case.

As to `CCCC(CCC)C(=O)NCc1ccc2c(cnn2-c2ccccc2OC)c1`, the Potency result in experiment [1], in experiment [2], in experiment [3], in experiment [4] and in experiment [5] was “inactive” throughout.

Take `C/C=C/[C@@H]1C=C[C@@H]2C[C@H](C)CC[C@H]2[C@]1(C)/C(O)=C1/C(=O)[C@@H](CO)N(C)C1=O`: the Potency entry in experiment [1], in experiment [2], in experiment [3], in experiment [4] and in experiment [5] was “inactive” throughout.

Take `CC(C)(Cc1ccccc1)NCC(O)c1ccc(O)c(NS(C)(=O)=O)c1` (stereo not given): the Potency entry in experiment [1], in experiment [2], in experiment [3], in experiment [4] and in experiment [5] was “inactive” each time.

Take `COC(=O)c1ccc(N2CCN(C)CC2)c(NC(=O)c2cccc(OC)c2)c1`: the Potency entry in experiment [1], in experiment [2], in experiment [3], in experiment [4] and in experiment [5] was “inactive” throughout.

Regarding `COc1cc2c(cc1OCCCN1CCCC1)N=C(N)C21CCC1`, the Potency entry in experiment [1], in experiment [2], in experiment [3], in experiment [4] and in experiment [5] was “inactive” in each case.

`O=C(NCCN1CCN(c2cccc3c2OCCO3)CC1)c1ccc(F)cc1`: the Potency entry in experiment [1], in experiment [2], in experiment [3], in experiment [4] and in experiment [5] was “inactive” in each case.

Take `O=c1[nH]c2cccc(N3CCN(Cc4ccc(-c5ccccc5)cc4)CC3)c2o1`: the Potency entry in experiment [1], in experiment [2], in experiment [3], in experiment [4] and in experiment [5] was “inactive” in each case.

Consider `CCCSc1nc(N[C@@H]2C[C@H]2c2ccc(F)c(F)c2)c2nnn([C@@H]3C[C@H](OCCO)[C@@H](O)[C@H]3O)c2n1`, for which the Potency result in experiment [1], in experiment [2], in experiment [3], in experiment [4] and in experiment [5] was “inactive” in each case.

As for `C/C=C(\C)C(=O)OC1C=C(C)CC(OC(=O)c2ccc(O)cc2)C2C1(C)CCC2(O)C(C)C` (stereo not given), the Potency entry in experiment [1], in experiment [2], in experiment [3], in experiment [4] and in experiment [5] was “inactive” each time.

Turning to `COc1cc(C(C)=O)c(OC)c2c1OC(C)(C)C=C2`, the Potency entry in experiment [1], in experiment [2], in experiment [3], in experiment [4] and in experiment [5] was “inactive” in each case.

For the compound `CC(=O)OC1C(O)CC2(C)C(CCC3(C)C2CC=C2C4C5(CCC(CO[C@@H]6O[C@H](CO)[C@@H](O)[C@H](O)[C@H]6O)(OC5=O)C4(C)O)C(O)CC23C)C1(C)C` (stereo not given in full), the Potency entry in experiment [1], in experiment [2], in experiment [3], in experiment [4] and in experiment [5] was “inactive” each time.

Consider `COC(=O)C(Cc1ccc(OCCn2c(=O)sc3cc(C(=O)c4ccccc4)ccc32)cc1)C(=O)OC`, for which the Potency result in experiment [1], in experiment [2], in experiment [3], in experiment [4] and in experiment [5] was “inactive” throughout.

In the case of `COc1cc2nc(N3CCN(C(=O)COc4c(OC)cccc4C(C)C)CC3)nc(N)c2cc1OC`, the Potency result in experiment [1], in experiment [2], in experiment [3], in experiment [4] and in experiment [5] was “inactive” each time.

`NC(=O)C1=CC2C3C=CC2C(OC3=O)O1` (stereo not given): the Potency result in experiment [1], in experiment [2], in experiment [3], in experiment [4] and in experiment [5] was “inactive” in each case.

As to `c1cc(-c2cnn3cc(-c4ccc(N5CCNCC5)cc4)cnc23)c2cccnc2c1`, the Potency result in experiment [1], in experiment [2], in experiment [3], in experiment [4] and in experiment [5] was “inactive” each time.

In the case of `CC(=O)C1=C(O)C=C2Oc3c(C(C)=O)c(O)c(C)c(O)c3[C@]2(C)C1=O`, the Potency result in experiment [1], in experiment [2], in experiment [3], in experiment [4] and in experiment [5] was “inactive” throughout.

`O=C(NCC1CCN(Cc2cccc(Cl)c2)CC1)[C@@H]1CCCN(c2ncnc3c2nc2n3CCCC2)C1`: the Potency result in experiment [1], in experiment [2], in experiment [3], in experiment [4] and in experiment [5] was “inactive” each time.

`O=C(NCCN1CCN(c2cccc3ccc(O)cc23)CC1)c1ccc(F)cc1`: the Potency entry in experiment [1], in experiment [2], in experiment [3], in experiment [4] and in experiment [5] was “inactive” throughout.

As for `COc1ccc(-n2c(SCCCN3C(=O)c4cccc5cccc(c45)C3=O)nnc2-c2ccncc2)cc1`, the Potency result in experiment [1], in experiment [2], in experiment [3], in experiment [4] and in experiment [5] was “inactive” throughout.

On to `C=C1CC[C@H]2C(=C)CC[C@H]3C(=C)C(=O)O[C@@H]3[C@@H]12`, for which the Potency result in experiment [1], in experiment [2], in experiment [3], in experiment [4] and in experiment [5] was “inactive” throughout.

On to `COc1cc(NC(=O)c2cc(C3CC3)on2)c(OC)cc1Cl`, for which the Potency result in experiment [1], in experiment [2], in experiment [3], in experiment [4] and in experiment [5] was “inactive” throughout.

In the case of `c1cc(NC2CCNCC2)nc(-c2cnc3ccccn23)c1`, the Potency in experiment [1] was 11.2 µM (active); in experiment [2], 20 µM (active); in experiment [3], 8.91 µM (active); in experiment [4] it was 15.8 µM (active); in experiment [5], 20 µM (active).

On to `CC1(CO)CC2C(O)C3=C(CC(C)(O)C2C1)C(=O)OC3` (stereo not given), for which the Potency entry in experiment [1], in experiment [2], in experiment [3], in experiment [4] and in experiment [5] was “inactive” in each case.

As for `COc1ccccc1N1CCN(CC(C(=O)NC(C)(C)C)c2ccccc2)CC1` (stereo not given), the Potency result in experiment [1], in experiment [2], in experiment [3], in experiment [4] and in experiment [5] was “inactive” throughout.

For the compound `C/C=C(\C)C(=O)O[C@H]1C[C@](C)(O)[C@H]2CC=C(C)[C@H]2[C@@H]2OC(=O)[C@H](C)[C@H]21`, the Potency result in experiment [1], in experiment [2], in experiment [3], in experiment [4] and in experiment [5] was “inactive” each time.

The values above are taken from PubChem BioAssay (NCATS).
